The source of these data is PubChem BioAssay (NCATS).

Each structure is given as a SMILES string. A number with no mark means an inactive call. Results filed as inconclusive are left out. Active and inactive are the calls of the source. Calls follow the shape of the dose curve; as a rule, active = well fitted curve in the direction sought with a large enough effect; inconclusive = small, poorly fitted or top-dose-only effect, or another doubt; inactive = no such curve, though single readings can be large; an effect the other way counts as inactive or inconclusive.

Test [1] concerns the target Phospholipid hydroperoxide glutathione peroxidase GPX4 (Homo sapiens) (UniProt P36969). Put plainly: Primary qHTS Assay for Inhibitors of Recombinant Selenoprotein Glutathione Peroxidase 4 (GPX4) (AID 1845192). Also: nearly all actives have a fitted effect of over 65% in size. Also: potency is read from the fitted curve at half-maximal effect. In short, it runs like this: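 NADPH consumption followed by fluorescence at 340/450 nm, t=0 and after 15 min at room temperature. Reaction started with cumene hydroperoxide (0.5 mM final) after 30 min compound–GPX4 preincubation; final 200 nM GPX4, 100 nM GR, 1 mM GSH, 0.5 mM NADPH.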
A general note: In qHTS, concentration-response curves come from the screen itself.

In test [2] the target is Luciferin 4-monooxygenase (Photinus pyralis) (UniProt P08659). Put plainly: Primary firefly luciferase (FLuc) qHTS assay for identification of artifact compounds. (AID 1845220). Also: nearly all actives have a fitted effect of over 60% in size. In short, it runs like this: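 Compounds sat 15 min at room temperature with 10 uM luciferin and 10 uM ATP (pH 7.6 Tris acetate). Firefly luciferase (10 nM final) was then added, and luminescence was read 5 min later. Data normalized to no-enzyme and DMSO controls were Hill-fitted.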

Test [3] can be described thus: Primary fluorescence-based thiol-reactive (MSTI) qHTS assay for identification of artifact compounds. (AID 1845221).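 Also: series mostly up to about 54 µM; thiol-reactive compounds lower the probe fluorescence signal; nearly all actives have a fitted effect of over 65% in size.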 The method in brief: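 A multi-concentration qHTS design tested compounds against 4 uM MSTI, pH 7.4 phosphate-buffered saline. Plates were protected from light for 1 h at room temperature before imaging fluorescence.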
Test [4] has as its system Nanoluciferase (engineered Oplophorus gracilirostris luciferase). Put plainly: Primary Nanoluciferase (NLuc) qHTS assay for identification of artifact compounds. (AID 1845222). Also: series mostly up to about 54 µM. The method in brief:
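Luminescence from secreted NLuc (filtered, 1:55-diluted S16 cell medium) read 5 min after Nano-Glo substrate; compounds preincubated 15 min, RT. Hill fits of inhibition normalized to DMSO and no-enzyme.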

The nature of test [5]: Primary redox qHTS assay for identification of artifact compounds. (AID 1845223). The method in brief: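 Redox-cycling detection via DTT (250 uM final) oxidation coupled to Amplex Red (25 uM)/HRP (250 mU/mL) in HBSS. 15 min preincubation plus 30 min after DTT, room temperature. Ex/Em 525/598 nm; 4-parameter Hill fit against DMSO and 10 uM DA3003.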
Test [6] in a line: Quantitative High-Throughput drug screen in 47 multiple myeloma cell lines against the NCATS MIPE library collection: AMO1_DSMZ cell viability assay (AID 1918927; also: nearly all actives have a fitted effect of over 30% in size; also: potency is read from the fitted curve at half-maximal effect). The method in brief: (§1)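 CellTiter-Glo luminescence (ATP) after 48 h compound exposure, 37C/5% CO2; 500 cells/well; MIPE 4.0 approved/investigational drugs pinned in; DMSO = 100%, media only = 0% viability.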
The nature of test [7]: Quantitative High-Throughput drug screen in 47 multiple myeloma cell lines against the NCATS MIPE library collection: ARP1_JJKsccF8 cell viability assay (AID 1918928; also: nearly all actives have a fitted effect of over 40% in size; also: potency is read from the fitted curve at half-maximal effect). In short, it runs like this:
(§2)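 Viability screen: myeloma cells (500/well) incubated 48 h at 37 °C, humidified 5% CO2, with pinned library compounds; CellTiter-Glo added, luminescence read; DMSO wells set 100%, medium-only wells 0%.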

Test [8] can be described thus: Quantitative High-Throughput drug screen in 47 multiple myeloma cell lines against the NCATS MIPE library collection: Karpas620_DSMZ cell viability assay (AID 1918959). Also: nearly all actives have a fitted effect of over 30% in size. Also: potency is read from the fitted curve at half-maximal effect. In short, it runs like this:
(§3)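 Approved and investigational drugs from MIPE 4.0 were added by pin tool to 500 cells per well. After 48 hours at 37C, ATP-based CellTiter-Glo luminescence indicated remaining viability.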

Test [9] can be described thus: Quantitative High-Throughput drug screen in 47 multiple myeloma cell lines against the NCATS MIPE library collection: KMM1_JCRB cell viability assay (AID 1918960). Also: nearly all actives have a fitted effect of over 30% in size. Also: potency is read from the fitted curve at half-maximal effect. In short, it runs like this: as §2
Test [10] is described as follows: Quantitative High-Throughput drug screen in 47 multiple myeloma cell lines against the NCATS MIPE library collection: FR4_PLB cell viability assay (AID 1918924; also: nearly all actives have a fitted effect of over 35% in size; also: potency is read from the fitted curve at half-maximal effect). The method in brief: as §3
Test [11] concerns the target Glutathione peroxidase 1 (Homo sapiens) (UniProt P07203). Put plainly: Primary qHTS Assay for Inhibitors of Recombinant Selenoprotein Glutathione Peroxidase 1 (GPX1) (AID 1845191). Also: nearly all actives have a fitted effect of over 65% in size. The method in brief:
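NADPH consumption tracked by fluorescence at 340/450 nm between t=0 and t=15 min, room temperature. Final mix: 10 nM GPX1, 100 nM glutathione reductase, 1 mM GSH, 0.5 mM NADPH, 0.5 mM cumene hydroperoxide, 0.01% BSA; 30 min compound–enzyme preincubation.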

Test [12] is described as follows: Quantitative High-Throughput drug screen in 47 multiple myeloma cell lines against the NCATS MIPE library collection: EJM_DSMZ cell viability assay (AID 1918926; also: nearly all actives have a fitted effect of over 30% in size; also: potency is read from the fitted curve at half-maximal effect). The method in brief: as §1
Test [13] in a line: Quantitative High-Throughput drug screen in 47 multiple myeloma cell lines against the NCATS MIPE library collection: ARD_JJKsccE7 cell viability assay (AID 1918929; also: potency is read from the fitted curve at half-maximal effect). The method in brief:
as §1

Test [14] is described as follows: Quantitative High-Throughput drug screen in 47 multiple myeloma cell lines against the NCATS MIPE library collection: Delta47_JCRB cell viability assay (AID 1918925; also: nearly all actives have a fitted effect of over 45% in size; also: potency is read from the fitted curve at half-maximal effect). In short, it runs like this: as §1

Phospholipid hydroperoxide glutathione peroxidase GPX4 (Homo sapiens), sequence (P36969 whole entry, looked up): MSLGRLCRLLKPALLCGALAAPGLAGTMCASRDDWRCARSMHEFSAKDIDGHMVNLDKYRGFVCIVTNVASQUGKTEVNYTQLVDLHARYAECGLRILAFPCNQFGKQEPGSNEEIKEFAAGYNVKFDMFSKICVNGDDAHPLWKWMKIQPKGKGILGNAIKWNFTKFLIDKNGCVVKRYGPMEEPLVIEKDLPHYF
Glutathione peroxidase 1 (Homo sapiens), sequence (P07203 whole entry, looked up): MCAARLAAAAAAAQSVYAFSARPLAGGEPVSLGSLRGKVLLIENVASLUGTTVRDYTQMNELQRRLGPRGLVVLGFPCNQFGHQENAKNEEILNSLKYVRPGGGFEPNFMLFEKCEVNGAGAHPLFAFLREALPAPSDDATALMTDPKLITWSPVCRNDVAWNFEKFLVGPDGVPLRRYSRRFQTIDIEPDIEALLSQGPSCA

For the molecule `O=C(Nc1ccc(Oc2ccnc3[nH]ccc23)c(F)c1)c1cccn(-c2ccc(F)cc2)c1=O`, the Potency entry in test [1], in test [2], in [3], in test [5], in [6] and in test [7] was “inactive” each time. The Potency result in test [8] is “inactive”. Besides, the result in test [4] was inactive. Besides, the Potency in test [9] is 2.64 µM (active).
Consider `c1ccc2c(Oc3nc(Nc4ccc(N5CCOCC5)cc4)c4ncn(C5CCCCC5)c4n3)cccc2c1`, for which the Potency result in [1], in test [2], in [5], in test [10] and in test [8] was “inactive” throughout. Also, the call in test [4] was inactive. The Potency in test [6] was 9.35 µM (active).
Consider `Cc1noc(-c2ccc(CSCCC(=O)O)cc2)c1NC(=O)OC(C)c1ccccc1Cl` (stereo not drawn), for which the Potency result in test [11], in [12], in test [7], in test [13], in test [8] and in [9] was “inactive” throughout.
Turning to `C[N+]1(C)[C@@H]2C[C@@H](OC(=O)C(O)(c3cccs3)c3cccs3)C[C@H]1[C@@H]1O[C@@H]12`, the Potency result in [1], in test [2], in test [3], in test [5], in test [10] and in test [14] was “inactive” each time. The Potency entry in test [12], in test [6], in [13], in test [8] and in [9] was “inactive” each time. Besides, in [4], the call was inactive.
Take `Cc1ccc2nc(NCCN)c3ncc(C)n3c2c1`: the Potency in [1] is 22.7 µM (active); in test [10] it was 3.32 µM (active); in test [14] it was 5.9 µM (active); in test [12], 1.48 µM (active); in [6], 8.33 µM (active); in [7], 8.33 µM (active). The Potency is 11.8 µM (active) in test [8] and 7.43 µM (active) in test [9].
In the case of `N#Cc1c(C2CCNCC2)cc(-c2c(O)cccc2OCC2CC2)nc1N`, the Potency result in test [11], in [2], in [3] and in test [5] was “inactive” throughout. The result in [4] was inactive. Further, the Potency in [10] is 23.5 µM (active); in test [12] it was 18.7 µM (active); in [6] it was 13.2 µM (active); in test [13], 3.72 µM (active); in test [8], 9.35 µM (active).
As for `Oc1cc2c(cc1O)C1c3ccc(O)c(O)c3OCC1(O)C2` (stereo not drawn), the Potency entry in [1], in test [10], in [14], in test [12], in test [6] and in [7] was “inactive” throughout. Besides, the Potency entry in test [13] and in test [8] was “inactive” throughout.
For `C[C@H]1COc2c(N3CCN(C)CC3)c(F)cc3c(=O)c(C(=O)O)cn1c23`, the Potency entry in [11], in [10], in test [6], in test [7], in [8] and in [9] was “inactive” in each case.
In the case of `COc1ccc(Nc2cc(-c3cnc(N)nc3)nc(N3CCOCC3)n2)cn1`, the Potency result in test [1] was “inactive”. The Potency in [10] is 4.18 µM (active); in [14] it was 1.48 µM (active); in [6] it was 3.72 µM (active); in test [13] it was 0.372 µM (active); in [8], 2.64 µM (active).
Turning to `COC(=O)C1C2CC3c4[nH]c5cc(OC)ccc5c4CCN3CC2CC(OC(=O)c2cc(OC)c(OC)c(OC)c2)C1OC` (stereo not drawn), the Potency result in [11] is “inactive”. For the same molecule, the Potency was 3.72 µM (active) in test [10]; 20.9 µM (active) in [6]; 20.9 µM (active) in test [13]; 23.5 µM (active) in [8]; 20.9 µM (active) in test [9].
Take `CCC[C@H]1C[C@H](C(=O)N[C@@H]([C@@H]2O[C@@H](SC)[C@@H](O)[C@@H](O)[C@@H]2O)[C@H](C)Cl)N(C)C1`: the Potency result in test [1], in test [2], in test [3], in test [5], in [10] and in [12] was “inactive” each time. Also, the Potency result in [6], in test [8] and in test [9] was “inactive” each time. The outcome in test [4] was inactive.
With `C[C@H](NC(=O)Cc1cc(F)cc(F)c1)C(=O)N[C@H](C(=O)OC(C)(C)C)c1ccccc1`, the Potency result in test [1], in [10], in [14], in [12], in test [6] and in [13] was “inactive” each time. Besides, the Potency entry in [8] is “inactive”.
For the molecule `O=C1NCCc2[nH]c(-c3ccncc3)cc21`, in test [1], the Potency result is “inactive”. The Potency in test [10] was 1.87 µM (active); in test [14], 2.96 µM (active); in test [12], 1.87 µM (active); in [6], 1.66 µM (active); in test [7], 5.9 µM (active); in test [8] it was 2.35 µM (active).
In the case of `C=Cc1c(C)c2cc3nc(cc4[nH]c(cc5nc(cc1[nH]2)C(C)=C5CCC(=O)O)c(CCC(=O)OC)c4C)[C@@]1(C)C3=CC=C(C(=O)OC)[C@H]1C(=O)OC`, the Potency result in test [1] is “inactive”. Moreover, the Potency in [10] was 0.662 µM (active); in [14] it was 0.132 µM (active); in [12], 0.0372 µM (active); in test [6], 0.0935 µM (active); in test [7], 0.743 µM (active); in test [13], 0.296 µM (active). Moreover, the Potency in [8] and in test [9] was 0.187 µM (active) throughout.
For the molecule `CCS(=O)(=O)Nc1ccc2[nH]c(O)c(C(=Nc3ccc(CN4CCCCC4)cc3)c3ccccc3)c2c1`, in [1], the Potency entry is “inactive”. Besides, the Potency in test [10] was 18.7 µM (active); in test [14], 0.0526 µM (active); in test [12] it was 6.62 µM (active); in test [6] it was 0.148 µM (active); in [7] it was 0.743 µM (active); in test [13], 0.469 µM (active). The Potency in test [8] was 1.48 µM (active).
Regarding `CC(C)[C@H](CO)Nc1nc(Nc2cccc(Cl)c2)c2ncn(C(C)C)c2n1`, the Potency result in test [1], in test [6], in test [8] and in test [9] was “inactive” each time. Further, the Potency is 16.6 µM (active) in [10], 18.7 µM (active) in test [14], 23.5 µM (active) in [12] and 23.5 µM (active) in [7].
`O=C(Nc1nnc(-c2ccco2)o1)c1cc(-c2ccccc2)nc2ccccc12`: in test [11], the Potency result was “inactive”. The Potency in test [10] is 23.5 µM (active); in [6], 9.35 µM (active); in test [8] it was 20.9 µM (active); in test [9], 14.8 µM (active).
Take `CC(C)Oc1ccc(C(=O)N[C@H](CNC(=O)CN(C)C)Cc2ccc(-c3cn4cccc([C@H](C)O)c4n3)cc2)cc1Cl`: the Potency entry in test [11] is “inactive”. For the same molecule, the Potency in test [10] is 0.148 µM (active); in [6], 0.332 µM (active); in [13] it was 0.264 µM (active); in [8] it was 0.187 µM (active); in test [9], 0.209 µM (active).
